About 83,000 compounds went through this panel and 20% of them were active in at least one assay; those are over-represented in the sample as a whole.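 Cell lines were cultured in 96-well plates, exposed to a single compound concentration, and assessed for percent growth 48 hours later.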 Unmarked numbers belong to inactive results. Calls of active or inactive are those of the source. How the source made its calls: active means growth percent below 10; inactive means the rest.
system: OVCAR-5 ovarian; test: NCI-60 one-dose screen, 48 h (100 = growth as untreated, 0 = no growth, -100 = all killed); details: 10 µM unless noted

Structure (SMILES)	growth
CC1(C)NCCC[C@]2(C)[C@H]3CC[C@@H]4[C@H]5[C@H](C(=O)/C=C/c6ccco6)CC[C@]5(CO)CC[C@@]4(C)[C@]3(C)CC[C@@H]12	101%
CCCCCCNC(=O)Oc1ccc(/C(=C(\C)c2ccccc2)c2ccc(OCCCN(C)C)cc2)cc1	85.5%
Cc1ccc(-n2nc3c(c(C#N)c2=O)CC(c2ccccc2[N+](=O)[O-])C([N+](=O)[O-])=C3O)cc1 (centres undefined)	99.8%
CN1CCN(CCNc2nccc(-c3c(-c4cccc(O)c4)nc4sccn34)n2)S1(=O)=O	68.6%
NC(=NCCCOc1ccc(F)cc1)Nc1ccc(Cl)cc1	54.5%
Cc1cc(Cl)nc(N(CCNc2ccnc3cc(Cl)ccc23)Cc2ccccn2)n1	74.3%
COc1ccc(-c2cnc3c(-c4cccc5cnccc45)cnn3c2)cc1	96.1%
CCOC(=O)c1cc(C#N)n2ccc3ccccc3c12	94.2%
N#CC(C(=O)/C(=N/NC(=O)c1ccccc1O)C(C#N)c1ccccc1)c1ccccc1 (centres undefined)	91.2%
N#C/C(=C\c1cccc(C#N)c1)c1ccccc1	100%
Cc1nc2ccc(Cl)cn2c1-c1nnc(SCc2ccc([N+](=O)[O-])cc2)o1	83.7%
CCN(CC)CCn1c(=O)c2cc(OC)c(OC)cc2c2ccc3cc4c(cc3c21)OCO4	64.9%
COc1ccc2nc(-c3ccc(-c4noc(-c5cc(OC)c(OC)c(OC)c5)n4)cc3)[nH]c2c1	113%
CC(C)(C)[Si](C)(C)OC1[C@@H](O[Si](C)(C)C(C)(C)C)[C@@H](CNC(=O)NC(=O)CCl)O[C@H]1n1cnc2c(NC(=O)Nc3ccccc3)ncnc21 (some centres undefined)	5.37% (active)
O=C1C=CC(=O)N1c1cccc(Cl)c1	111%
O=C(O)c1ccc2c(c1)C(=O)N(Cc1ccccc1)C2=O	105%
O=C(Cc1ccccc1)NNc1nc(Cl)nc(N2CCN(C(c3ccccc3)c3ccccc3)CC2)n1	94.8%
O=C(/C=C/c1c(-c2ccc(Cl)cc2)nn(-c2ccccc2)c1C(F)(F)F)c1ccc(Cl)cc1	102%
O=C1Nc2ccccc2/C1=C\c1c(-c2ccc(F)cc2)nc2ccccn12	77.5%

Structure (SMILES)	growth
COc1cc(C2C3=C(COC3=O)N(CCO)c3cc4c(cc32)CCC4)cc(OC)c1OC (centres undefined)	8% (active)
CC(c1ccccc1)C(C(=O)c1ccccc1)c1ccccc1 (centres undefined)	101%
C#Cc1cccc(NC(=O)Nc2cccc(NC(=O)CCl)c2)c1	12.8% [8.25 µM]
COc1cc(-c2cc(-c3ccc(N(C)C)cc3)nc(N3CCOCC3)c2C#N)cc(OC)c1OC	37.9%
Cc1nc2sccn2c1-c1cn2ccsc2n1	87.7%
C=CCn1c(-c2ccc(-c3nc4ccc(C)cc4[nH]3)cc2)n[nH]c1=S	101%
COc1cc(CC(=O)n2ncc3ccc(N)cc32)cc(OC)c1OC	91.9%
COC(=O)C(CC=O)C(=O)C(=O)Nc1cccc(C(F)(F)F)c1 (centres undefined)	112%
CCNc1nc2ccc(Nc3ccnc4cc(Cl)ccc34)cc2[nH]1	113%
Cc1cc2c(c(C)c1Cl)C(=O)/C(=C/c1ccc(O)c(O)c1)O2	117%
O=C1/C=C/[C@@H](O)[C@@H]2C[C@@H](O)C[C@H]2/C=C/CCC[C@H](CCc2cccc3ccccc23)O1	24.6%
COc1cc2c(cc1OC)C(=O)/C(=C/c1cc(C)c(O)c(C)c1)S2	64.7%
Cc1ccc(-n2c3c(c(-c4ccccc4)c2-c2ccccc2)C2=NCCN2C=N3)cc1	103%
NS(=O)(=O)c1ccc(CCn2c(SCC(=O)c3ccc(Cl)cc3)nc3ccccc3c2=O)cc1	108%
COc1cc(NC(=O)CSc2nc3ccc(C)cc3c(=O)n2Cc2ccccc2)cc(OC)c1OC	96.3%
CN1[C@@H]2CC[C@H]1/C(=C\c1ccccc1)C(=O)/C2=C/c1ccccc1	98.4%
Cc1ccc(C(=O)/C(=C/c2ccc([N+](=O)[O-])cc2)SCc2ccc(Cl)cc2)cc1	85.1%
CSc1nc2sc3cccc(Cl)c3n2c(=N)c1C#N	119%
Cc1c2cc[nH]c(=O)c2c(C)c2c1[nH]c1cc(OCCN3CCN(C)CC3)ccc12	16.1%

system: OVCAR-4 ovarian; test: as above; details: 10 µM unless noted

Structure (SMILES)	growth
CC1(C)NCCC[C@]2(C)[C@H]3CC[C@@H]4[C@H]5[C@H](C(=O)/C=C/c6ccco6)CC[C@]5(CO)CC[C@@]4(C)[C@]3(C)CC[C@@H]12	79.9%
CCCCCCNC(=O)Oc1ccc(/C(=C(\C)c2ccccc2)c2ccc(OCCCN(C)C)cc2)cc1	86.9%
Cc1ccc(-n2nc3c(c(C#N)c2=O)CC(c2ccccc2[N+](=O)[O-])C([N+](=O)[O-])=C3O)cc1 (centres undefined)	75.2%
CN1CCN(CCNc2nccc(-c3c(-c4cccc(O)c4)nc4sccn34)n2)S1(=O)=O	77.5%
NC(=NCCCOc1ccc(F)cc1)Nc1ccc(Cl)cc1	46%
Cc1cc(Cl)nc(N(CCNc2ccnc3cc(Cl)ccc23)Cc2ccccn2)n1	35%
COc1ccc(-c2cnc3c(-c4cccc5cnccc45)cnn3c2)cc1	36.4%
CCOC(=O)c1cc(C#N)n2ccc3ccccc3c12	95.3%
N#CC(C(=O)/C(=N/NC(=O)c1ccccc1O)C(C#N)c1ccccc1)c1ccccc1 (centres undefined)	58.8%
N#C/C(=C\c1cccc(C#N)c1)c1ccccc1	98.8%
Cc1nc2ccc(Cl)cn2c1-c1nnc(SCc2ccc([N+](=O)[O-])cc2)o1	32.5%
CCN(CC)CCn1c(=O)c2cc(OC)c(OC)cc2c2ccc3cc4c(cc3c21)OCO4	66.4%
COc1ccc2nc(-c3ccc(-c4noc(-c5cc(OC)c(OC)c(OC)c5)n4)cc3)[nH]c2c1	-53.4% (active)
CC(C)(C)[Si](C)(C)OC1[C@@H](O[Si](C)(C)C(C)(C)C)[C@@H](CNC(=O)NC(=O)CCl)O[C@H]1n1cnc2c(NC(=O)Nc3ccccc3)ncnc21 (some centres undefined)	-42.3% (active)
O=C(O)c1ccc2c(c1)C(=O)N(Cc1ccccc1)C2=O	114%
O=C(Cc1ccccc1)NNc1nc(Cl)nc(N2CCN(C(c3ccccc3)c3ccccc3)CC2)n1	106%
O=C(/C=C/c1c(-c2ccc(Cl)cc2)nn(-c2ccccc2)c1C(F)(F)F)c1ccc(Cl)cc1	89%
O=C1Nc2ccccc2/C1=C\c1c(-c2ccc(F)cc2)nc2ccccn12	83.9%

Structure (SMILES)	growth
COc1cc(C2C3=C(COC3=O)N(CCO)c3cc4c(cc32)CCC4)cc(OC)c1OC (centres undefined)	23.3%
CC(c1ccccc1)C(C(=O)c1ccccc1)c1ccccc1 (centres undefined)	96%
C#Cc1cccc(NC(=O)Nc2cccc(NC(=O)CCl)c2)c1	-35.9% [8.25 µM] (active)
COc1cc(-c2cc(-c3ccc(N(C)C)cc3)nc(N3CCOCC3)c2C#N)cc(OC)c1OC	64.5%
Cc1nc2sccn2c1-c1cn2ccsc2n1	70.8%
C=CCn1c(-c2ccc(-c3nc4ccc(C)cc4[nH]3)cc2)n[nH]c1=S	90.4%
COc1cc(CC(=O)n2ncc3ccc(N)cc32)cc(OC)c1OC	88.4%
COC(=O)C(CC=O)C(=O)C(=O)Nc1cccc(C(F)(F)F)c1 (centres undefined)	105%
CCNc1nc2ccc(Nc3ccnc4cc(Cl)ccc34)cc2[nH]1	82.6%
Cc1cc2c(c(C)c1Cl)C(=O)/C(=C/c1ccc(O)c(O)c1)O2	96.3%
O=C1/C=C/[C@@H](O)[C@@H]2C[C@@H](O)C[C@H]2/C=C/CCC[C@H](CCc2cccc3ccccc23)O1	14.4%
COc1cc2c(cc1OC)C(=O)/C(=C/c1cc(C)c(O)c(C)c1)S2	84.7%
Cc1ccc(-n2c3c(c(-c4ccccc4)c2-c2ccccc2)C2=NCCN2C=N3)cc1	78.5%
NS(=O)(=O)c1ccc(CCn2c(SCC(=O)c3ccc(Cl)cc3)nc3ccccc3c2=O)cc1	103%
COc1cc(NC(=O)CSc2nc3ccc(C)cc3c(=O)n2Cc2ccccc2)cc(OC)c1OC	23.9%
CN1[C@@H]2CC[C@H]1/C(=C\c1ccccc1)C(=O)/C2=C/c1ccccc1	48.4%
Cc1ccc(C(=O)/C(=C/c2ccc([N+](=O)[O-])cc2)SCc2ccc(Cl)cc2)cc1	58.8%
Cc1c2cc[nH]c(=O)c2c(C)c2c1[nH]c1cc(OCCN3CCN(C)CC3)ccc12	-1.71% (active)
